This passage reports INHIBITION results from ChEMBL document CHEMBL4513216, “Probing the Open Global Health Chemical Diversity Library for Multistage-Active Starting Points for Next-Generation Antimalarials” (ACS Infect Dis, 2020).

The whole screen tested about 65,000 compounds, of which about 2,100 (3.2%) showed an effect of 50% or more. The median lay at about -52%. This is one part of a sample in which strong results are shown more often than they occur.

This assay concerns Plasmodium falciparum. Briefly: Screen against P. falciparum Asexual Blood Stage (ABS), at 5uM. Type of assay: functional, Dd2. The following applies: tested at 5 uM.
In the case of `COCCOCC(=O)Nc1ccc(F)cc1C`, the INHIBITION was -33.5%.
The value for `CC(C)c1cnc(CN(C)C2CCN(CCc3cnn(C)c3)C2)o1` (configuration not stated) was -112%; that for `Cc1csc(CCCNC(=O)NC2CC(=O)N(C(C)(C)C)C2)n1` (configuration not stated) was -57%.
Regarding `CS(=O)(=O)N1CCC(c2ccncn2)CC1`, the INHIBITION was -94.7%.
As for `O=C(O)CCC(=O)N1CCN(CC2CC2)c2ncccc2C1`, the INHIBITION is -23.3%.
The value for `O=C(c1cccnc1N1CCCCC1)N1CCCC(n2ccnc2)C1` (configuration not stated) was 29.5%.
For the molecule `CCCc1nc(N2CCCCCC2)c2c(n1)c(C)nn2CC`, the INHIBITION is given as 22.2%.
Take `CNS(=O)(=O)c1cccc(C(C)NCc2ccsc2)c1` (configuration not stated): the INHIBITION came out at 67.2%.
`Cc1ccc(C(CNCc2ccc(C#N)cc2)N2CCOCC2)s1` (configuration not stated): the INHIBITION amounted to 52.3%.
In the case of `Cc1cc(C)c2nc(C)c(C(=O)N3CCC(N4CCCC4)CC3)cc2c1`, the INHIBITION is given as -39.3%.
Next, `Cc1nn(C)c2nc(N(CCN(C)C)C3CCCC3)sc12`: -9.31%; `CNS(=O)(=O)c1cccc(C(C)NCc2cccc(OC)c2)c1` (configuration not stated): 3.75%; `Cn1nc(C(=O)N2CCSCC2)cc1NC(=O)c1ccco1`: -104%.
Consider `COc1cccc(C(=O)C2CCCN(c3cc(C#N)ccn3)C2)c1` (configuration not stated), for which the INHIBITION was -25.2%.
On to `O=C(O)C1(Cc2ccc(-c3cccs3)cc2)CCNC1` (configuration not stated), for which the INHIBITION is reported as -44.3%.
As for `O=C(NCCc1ccn(-c2ccccc2)n1)N1CCSCC1`, the INHIBITION is -122%.
As to `CCCc1noc(CN2CCN(CCO)CC2)n1`, the INHIBITION is on record as 50.5%.
Turning to `Clc1cccc(-n2cnnn2)c1N1CCCCC1`, the INHIBITION is -48.1%.
Next, `O=S(=O)(c1ccc(-c2cnco2)cc1)N1CCC2(CCCNC2)C1` (configuration not stated): 47%; `CCC(C(=O)Nc1ccc(-c2nc(C)n[nH]2)cc1)N1CCCC1=O` (configuration not stated): -34.4%; `Cc1nc(C2CN(Cc3scnc3C)CCO2)cc(N(C)C)n1` (configuration not stated): -79.5%.
The value for `Cc1cc(=O)n2nc(-c3cccs3)nc2n1CC(=O)NC(C)C` was -10.8%; that for `Cc1cnn(C2CN(Cc3nnc(-c4ccccc4Cl)o3)C2)c1` was 11.9%; that for `Cc1nc(NC(C)C)nc2c1CN(Cc1nccn1C)CC2` was -27.4%.
As for `CO[C@@H]1CCN(Cc2ccoc2)[C@H]1Cc1ccccc1`, the INHIBITION was 61.4%.
Take `CC(C)C(=O)N1CCCC2(CCCN2CC2CCCC2)C1` (configuration not stated): the INHIBITION came to 62%.
Consider `CC(O)CN1CCC(CNCc2cccc(C(=O)N(C)C)c2)CC1` (configuration not stated), for which the INHIBITION was -81.9%.
As to `CSc1nccc(N2CCC3(CCCN(CCc4ccccc4)C3)C2)n1` (configuration not stated), the INHIBITION is on record as 50.1%.
The value for `COc1c(CNC2CCCOc3ccc(F)cc32)c(C)nn1C` (configuration not stated) was 29%; that for `CNS(=O)(=O)c1cc(C)c2[nH]c(=O)cc(C)c2c1` was -73.5%.
As to `COc1cc(N2CCC3(CC(=O)N(Cc4csc(C)n4)C3)C2)ncn1` (configuration not stated), the INHIBITION turned out to be -10.7%.
For the molecule `CCN(C(=O)CN1CCCC1Cc1ccccc1)c1ccccc1` (configuration not stated), the INHIBITION was determined as 61.3%.
Regarding `Cc1cc(C(=O)N2CCCCC2C)ccc1NC(=O)N1CCOCC1` (configuration not stated), the INHIBITION is -137%.
Next, `Cc1nc(CN2C[C@@H](NS(=O)(=O)N(C)C)[C@H](C(C)C)C2)cs1`: 19.1%; `Cn1cccc1C(=O)N1CCn2cc(CN3CCCC3)nc2C1`: -26.2%.
As for `Cc1cnc(C(=O)NC(CN2CCCC2=O)c2ccccc2)cn1` (configuration not stated), the INHIBITION was determined as 69.6%.
With `CCC(O)(CNCc1ncc[nH]1)c1ccc(Br)cc1` (configuration not stated), the INHIBITION amounted to 67.5%.
As for `CN(Cc1ccccc1)CC(O)Cn1cnc2sccc2c1=O` (configuration not stated), the INHIBITION is 62.1%.
For the molecule `COc1cc(C)sc1C(=O)NCCC(=O)N(C)c1ccccc1`, the INHIBITION is listed as 33.9%.
Consider `Cc1ccc(NC2CCN(C(=O)COCC3CC3)CC2)nn1`, for which the INHIBITION is given as -61.2%.
In the case of `CC(=O)N(C)c1nc(CN2CCCCC2Cn2cncn2)cs1` (configuration not stated), the INHIBITION amounted to -125%.
On to `NC1CCCc2c1cnn2-c1cc(F)cc(F)c1` (configuration not stated), for which the INHIBITION is reported as 53.6%.
For `O=C(O)c1ccccc1-c1ccc(CNC(=O)C2CCOCC2)cc1`, the INHIBITION is listed as -63.2%.
As to `Cc1noc(Cl)c1CCC(=O)N1CCc2sccc2C1`, the INHIBITION stood at 54.4%.
On to `COCC(=O)N1CCCC(COc2ccccc2C)C1` (configuration not stated), for which the INHIBITION is listed as -71%.
In the case of `CN(C)C(=O)c1ccc(C2CCCN2C(=O)c2cccc3c2OCC3)s1` (configuration not stated), the INHIBITION worked out at -53.8%.
With `Cc1ccc(Nc2nccc(C3CCCN(CC(=O)N(C)C)C3)n2)nc1` (configuration not stated), the INHIBITION is -3.51%.
On to `Cc1cccc(CNc2cc(C3CCCNC3)ccn2)n1` (configuration not stated), for which the INHIBITION is -46.7%.
As to `c1cc(-c2cnccn2)cc(-c2ccn(CCCN3CCCCC3)n2)c1`, the INHIBITION is recorded as 21.9%.
The value for `O=C(O)c1cc(S(=O)(=O)Nc2ccc(F)cc2F)cc2c1OCCO2` was -20.9%; that for `Cc1cc(C)n(CC(C)NCCN2CCc3ccccc32)n1` (configuration not stated) was 54.7%.
Regarding `COc1ccc(CN2CCCC2c2cccc(F)c2)c(OC)c1OC` (configuration not stated), the INHIBITION was found to be 60.2%.
For the molecule `Cn1cc(CNCC(c2ccc(Cl)cc2)n2cccn2)cn1` (configuration not stated), the INHIBITION is 18.1%.
Take `CCc1c(C)nc2cc(C3CCN(Cc4ccccc4F)C3)nn2c1O` (configuration not stated): the INHIBITION came out at 51.6%.
Regarding `CN(Cc1cccnc1)[C@@H]1CN(Cc2cnn(C)c2)[C@@H]2CCCO[C@H]12`, the INHIBITION is recorded as -11.9%.
With `Cn1cc(C(NCc2ccc(F)cc2)c2cccc(F)c2)cn1` (configuration not stated), the INHIBITION is 13.6%.
For `CC(=O)Nc1nc(C(=O)N2CCCC(n3cncn3)C2)cs1` (configuration not stated), the INHIBITION is -101%.
With `CN(C)c1nc(NCCc2ccccn2)ncc1F`, the INHIBITION is given as -447%.
For `CCN1CCCC(CNC(=O)C2(c3cccc(Cl)c3)CC2)C1` (configuration not stated), the INHIBITION worked out at 69.7%.
As for `COc1ccccc1C(=O)N1CCNCC1C(N)=O` (configuration not stated), the INHIBITION is reported as -114%.
Take `COc1ccc(CN2C[C@@H](CN(C)C)[C@@H](CO)C2)cc1CN1CCCC1`: the INHIBITION turned out to be -71%.
For the molecule `O=C(c1cccc2cccnc12)N1CCCC(n2ccnc2)C1` (configuration not stated), the INHIBITION was determined as 55.4%.
Take `O=C(c1ccc(=O)[nH]n1)N1CCCC1C1CCCC1` (configuration not stated): the INHIBITION is -148%.
In the case of `CCc1cnc(CNC(=O)NCCc2ccc(O)cc2)s1`, the INHIBITION is reported as -13.3%.
Regarding `Cn1cc(CCCN2CCCC(c3cc(C(F)(F)F)[nH]n3)C2)cn1` (configuration not stated), the INHIBITION is 33.1%.
In the case of `c1cc(CN2CCC3(CCOCC3COCC3CC3)CC2)co1` (configuration not stated), the INHIBITION was 14.4%.
On to `O=C(c1ccoc1)N1CCOC2(COCCN(CC3CC3)C2)C1` (configuration not stated), for which the INHIBITION was -17.6%.
Next, `O=C(c1sccc1C1CC1)N1CCN(Cc2cscn2)CC1`: -52.2%.
The value for `Cc1ccsc1CN1C[C@@H]2COC[C@]2(CNC(=O)c2ccco2)C1` was 21.9%; that for `COC(=O)NCC(=O)N1CCC(c2cc3ccccc3[nH]2)CC1` was -109%; that for `O=C(C1CCC1)N1CCC(C2CCN(Cc3ccc(Cl)cc3)C2)CC1` (configuration not stated) was 65.6%.
For the molecule `c1c(CN2CCCC2)nc2n1CCN(C1CCOCC1)C2`, the INHIBITION is reported as -103%.
On to `CN(C)Cc1nnc(C2CCCN(c3nccc4ccccc34)C2)n1C` (configuration not stated), for which the INHIBITION is recorded as -10.1%.
Regarding `O=C(c1ccc(F)cc1)N1CC[C@H]2[C@H]1CCN2CC1CCOCC1`, the INHIBITION was -112%.
Regarding `c1ncn(CC2CCCN2Cc2cn3ccsc3n2)n1` (configuration not stated), the INHIBITION is listed as -64.9%.
For `Cc1c(C)n(Cc2ccncc2)c2nc3c(c(N)c12)CCCC3`, the INHIBITION is -12.1%.
For `CN(Cc1ccco1)[C@@H]1CN(Cc2cccnc2)C[C@@H]2CCCO[C@@H]21`, the INHIBITION is listed as 29.1%.
For the molecule `Cc1nn(CC(F)F)c2c1c(C(F)F)cc(=O)n2CC(=O)O`, the INHIBITION is on record as -111.45%.
For `Cc1ccc(CNC2CCN(CCc3ccncc3)CC2)s1`, the INHIBITION was -1.43%.
With `COc1cc(NC(=O)N2CCCC2c2nncn2C)ccc1Br` (configuration not stated), the INHIBITION is reported as -53.7%.
With `NC(=O)C1(c2cnccn2)CCCN1Cc1ccncc1` (configuration not stated), the INHIBITION is listed as -58.5%.
`FC(F)(F)c1nc(NC2CCCCC2)c2ccccc2n1`: the INHIBITION is listed as -10.5%.
The value for `Fc1ccc(-c2cnc(CN3CCn4c(nnc4C4CC4)C3)o2)cc1` was 53.1%; that for `CN(C)c1nc(N2CCCC2)nc2c1CCN(Cc1nccn1C)CC2` was 7.51%.
The value for `CC1(C)[C@@H]2CC=C(CN3CCCn4nc(C(=O)NCCO)cc4C3)[C@H]1C2` was -43.4%; that for `O=C(N1CCCC1)N1CCC[C@]2(C[C@@H](OCc3ccncc3)CO2)C1` was -71.6%.
The value for `CCn1c(C2CCNCC2)nn(Cc2ccc(C(=O)NC)o2)c1=O` was -72.6%; that for `COC(=O)[C@@H]1CCCN1C(=O)c1cn(C/C=C/c2ccccc2)nn1` was -29.2%; that for `Cc1noc([C@@H]2CC[C@@H]3[C@@H](CCN3c3nnc(C)s3)O2)n1` was -97.1%.
Consider `Cc1cc(=O)n(CC(=O)NC(C)C)c(Nc2ccc(F)c(C)c2)n1`, for which the INHIBITION was -47.4%.
For `CC(C)(C)c1ncc(C(=O)NCc2ccccc2CN2CCCC2)s1`, the INHIBITION was -23.4%.
On to `Cc1nc(CNC(=O)c2ccc3c(c2)nc(N2CCOCC2)n3C)cs1`, for which the INHIBITION stood at -33.8%.
For the molecule `N#Cc1cccc(CNCCC(=O)N2CCc3sccc3C2)c1`, the INHIBITION was 21.5%.
As for `c1cnc(N2CCCC(c3cncc(-n4ccnc4)n3)C2)nc1` (configuration not stated), the INHIBITION is reported as -20.6%.
For the molecule `Cc1nc(CN2CCCN(CCOc3ccc(C#N)cc3)CC2)no1`, the INHIBITION is -71.7%.
For the molecule `CCN1CCCC1CN(CCN(C)C)S(=O)(=O)c1cccc(C#N)c1` (configuration not stated), the INHIBITION was found to be 60.4%.
With `COC(=O)c1ccc(NC(C)c2ccc3c(c2)NC(=O)CO3)nn1` (configuration not stated), the INHIBITION is given as -143%.
For the molecule `c1ccc(C2(CNCc3cnc(N4CCOCC4)nc3)CC2)cc1`, the INHIBITION was -22.6%.
For the molecule `CC(NC(=O)NCCCn1cncn1)c1ccc(C(F)(F)F)cc1` (configuration not stated), the INHIBITION is listed as 57.2%.
For the molecule `CC1CN(Cc2cccnc2)CCN1c1ccc2nncn2n1` (configuration not stated), the INHIBITION was 10.1%.
Consider `Cn1cc(NC(=O)N2CCCC2c2cccnc2)ccc1=O` (configuration not stated), for which the INHIBITION is -8.15%.
For `CN(C)[C@@H]1CCN(S(=O)(=O)c2cn(C)cn2)[C@H]1Cc1cccnc1`, the INHIBITION turned out to be -57.5%.
`CC(C)=CCN1CCN(Cc2cc(C)c(O)c(C)c2)CC1CCO` (configuration not stated): the INHIBITION is -36%.
Next, `COCC1(C(=O)N[C@H]2CN(c3nnc(C)s3)C[C@@H]2C2CC2)CCC1`: -176%.
Take `Cc1cc(N(C)C)nc(N(C)Cc2csc(C)n2)n1`: the INHIBITION is listed as 51.4%.
The value for `CCc1nc(CN2CCCN(c3nn4cc(C)nc4s3)CC2)no1` was -69%; that for `COc1ccc(-c2cn(CCn3c(C)cc(C)nc3=O)nn2)cn1` was -102%.
